ALDH1A1 inh – blocks purified human ALDH1A1 activity; P00352; Purified ALDH1A1, NADH fluorescence, propionaldehyde substrate; Potency, µM (series often up to 75.3 µM), for inactives: at the top dose activity, negative = inhibition, usual class: inhibitors; actives 7.3% (n = 220,000);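 also: potency is read from the fitted curve at half-maximal effect; plate controls were no enzyme wells and a reference inhibitor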
Target sequence (P00352 whole entry, looked up): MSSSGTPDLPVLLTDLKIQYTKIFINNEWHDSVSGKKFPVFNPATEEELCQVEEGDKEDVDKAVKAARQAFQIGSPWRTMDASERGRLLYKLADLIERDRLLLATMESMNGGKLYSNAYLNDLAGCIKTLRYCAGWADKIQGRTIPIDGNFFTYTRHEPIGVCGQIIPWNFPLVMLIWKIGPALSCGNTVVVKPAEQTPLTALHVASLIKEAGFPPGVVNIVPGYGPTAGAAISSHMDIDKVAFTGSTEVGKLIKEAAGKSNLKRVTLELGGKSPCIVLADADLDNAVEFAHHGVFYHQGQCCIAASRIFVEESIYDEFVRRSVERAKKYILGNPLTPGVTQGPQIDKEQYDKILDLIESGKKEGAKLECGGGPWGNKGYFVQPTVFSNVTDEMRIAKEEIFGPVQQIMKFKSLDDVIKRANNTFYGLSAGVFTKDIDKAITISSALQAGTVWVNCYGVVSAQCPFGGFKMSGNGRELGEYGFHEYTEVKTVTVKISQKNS
LMNA splice mod – modulators of lamin A splicing; HeLa LMNA splicing GFP/RFP minigene ratio, 48 h; Potency, µM (top dose mostly 46.1 µM), inactives show at the highest dose ratio change, negative = inhibition, usual class: inhibitors; actives 0.01% (n = 200,000); active = well fitted inhibition curve with a large enough effect in the signal ratio, with a control signal flat, not every such curve was filed as active; inconclusive = small, poorly fitted or top-dose-only effect, or effect the other way, or a change in a side signal; the % refers to the signal ratio; also: potency is read from the fitted curve at half-maximal effect
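S3 HeLa cells stably expressing lamin A-EGFP splicing minigene plus DsRed2, 600 cells/well, 48 h compound exposure at 37C. Laser-scanning cytometry; analysed as GFP (500-530 nm)/RFP (575-640 nm) total intensity ratio; 0.5% DMSO vehicle.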
KinaseGlo FLuc – Kinase-Glo luciferase inhibition (counter-screen); Q27757; Kinase-Glo luciferase, ATP luminescence, 8 min; Potency, µM (highest dose often 38.3 µM), for the others: at the highest dose activity change, negative = inhibition, hits mostly inhibitors; actives 0.28% (n = 200,000); AID 1379; active = well fitted inhibition curve with a large enough effect; inconclusive = small, poorly fitted or top-dose-only effect; also: potency is read from the fitted curve at half-maximal effect; nearly all actives have a fitted effect of over 60% in size
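Recombinant Kinase-Glo luciferase, 10 uM ATP (linear range), luciferin; imidazole pH 7.2 / KCl / MgCl2 / Tween / BSA buffer; 8 min RT; luminescence.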
PNC assembly inh – inhibitors of perinucleolar compartment assembly; PC3M PTB-GFP, PNC prevalence imaging, 16 h; stronger effect = lower value; activity change (PNC), negative = inhibition, % at 10 µM; actives 3.1% (n = 140,000); AID 2417;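 active = readout at or below -70, meaning at least 70% loss of cells showing the perinucleolar compartment, a nuclear body marking cancer cells; inconclusive = readout between -30 and a set limit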;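 also: plate controls were DMSO wells for no effect and camptothecin positive control wells for full effect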
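Read-out is percentage of cells bearing a perinucleolar compartment, from automated 20x imaging of fixed, Hoechst-stained PC3M PTB-GFP cells. Cells were seeded 4 h, then exposed 16 h to compound (23 nl of library stock) in duplicate plates.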
HPGD block – HPGD (human) dehydrogenase inhibition. purified HPGD, NADH fluorescence kinetic, PGE2 substrate. Potency, µM, without a hit: at the highest dose activity change, negative = inhibition, hits mostly inhibitors. actives 4.3% (n = 150,000). AID 894; also: potency is read from the fitted curve at half-maximal effect
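NADH formation kinetics: reaction with 30 uM PGE2 and 1 mM NAD+ (final), 20 nM enzyme, Tris-HCl pH 8 with Tween 20, after 15 min compound preincubation at room temperature. Fluorescence change, last versus first of five reads.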
Numbers without * were called inactive; ! = not active in a repeat; [ ] = dose if it differs, or a comment. Shown are actives, neighbours in structure and some others; about 10% of the full set was active somewhere. Unless noted, calls follow the shape of the dose curve; as a rule, active = well fitted inhibition curve with a large enough effect (not every such curve was filed as active); inconclusive = small, poorly fitted or top-dose-only effect, or another doubt; inactive = no such curve, though single readings can be large or run the other way. Unless noted, % is scaled to controls: 0 for no effect and ±100 for the full control effect.

Results for Cc1cc(C(=O)COc2ccc([N+](=O)[O-])cc2)c(C)n1C1CC1 ?
ALDH1A1 inh: 11µM*; LMNA splice mod: 0%[46 µM]

What do the screens show for `CC(=O)Cn1ncc(N2CCCCC2)c(Cl)c1=O`?
ALDH1A1 inh: -5%; LMNA splice mod: 0%[1.84 µM]; KinaseGlo FLuc: 4%

What do the screens show for `COc1ccc(-c2cc(=O)oc3cc(OCC(=O)c4cccc([N+](=O)[O-])c4)ccc23)cc1`?
ALDH1A1 inh: -1%; LMNA splice mod: inconclusive; KinaseGlo FLuc: -1%; PNC assembly inh: inconclusive; HPGD block: 2.8µM*

Results for Cc1ccc(/C=C/C(=O)Nc2cccc3ncccc23)o1 ?
ALDH1A1 inh: inconclusive; LMNA splice mod: -1%; KinaseGlo FLuc: 4%; PNC assembly inh: 0; HPGD block: 32µM*

How did Cc1cc(C)cc(N(CC(=O)N2CCc3ccccc32)S(=O)(=O)c2c(C)noc2C)c1 do in these assays?
ALDH1A1 inh: 8.9µM*; LMNA splice mod: 1%; KinaseGlo FLuc: 8%; PNC assembly inh: -6; HPGD block: -14%

Results for N#Cc1nc(-c2ccc(COc3ccccc3)o2)oc1NCc1cccnc1 ?
LMNA splice mod: -5%[46 µM]

How did Cc1ccccc1CS(=O)(=O)CCC(=O)NCCCN1CCN(c2ccccc2F)CC1 do in these assays?
ALDH1A1 inh: 9%; LMNA splice mod: 12%[0.0737 µM]; KinaseGlo FLuc: 3%; PNC assembly inh: 114; HPGD block: -13%

What do the screens show for `CS(=O)(=O)N1CCC2(CC1)CN(c1ncccn1)C2`?
ALDH1A1 inh: inconclusive; KinaseGlo FLuc: -1%; HPGD block: inconclusive

How did c1ccc(-c2nnc3sc(-c4csc5c4CCCC5)nn23)cc1 do in these assays?
ALDH1A1 inh: 7.9µM*; LMNA splice mod: 12%; KinaseGlo FLuc: -5%; PNC assembly inh: 3; HPGD block: 11µM*

What do the screens show for `CC(C)COc1ccc(C(=O)NC(CC(C)C)C(=O)O)cc1` (centres undefined)?
ALDH1A1 inh: 2%; LMNA splice mod: -4%; PNC assembly inh: 25

How did CCc1ccc(C2=NN(CCC(=O)NCCc3ccccc3)C(=O)CC2)cc1 do in these assays?
LMNA splice mod: 22%[46 µM]

How did Cc1cccc(N2CCN(C(=S)c3ccccc3)CC2)c1 do in these assays?
ALDH1A1 inh: inconclusive; LMNA splice mod: -4%[46 µM]; KinaseGlo FLuc: 5%

Results for CCCCn1c(O)c(/C=C/C=C/C=Nc2ccccc2)sc1=S ?
ALDH1A1 inh: 18µM*; LMNA splice mod: inconclusive; KinaseGlo FLuc: 8.9µM*

Results for Clc1ccccc1-c1nc(NC2CCNCC2)c2ccccc2n1 ?
ALDH1A1 inh: -12%; LMNA splice mod: -15%

How did c1cn(CCCNc2ncnc3nc[nH]c23)cn1 do in these assays?
ALDH1A1 inh: 6%; LMNA splice mod: -6%; KinaseGlo FLuc: 2%; PNC assembly inh: -112*; HPGD block: -3%

Results for COc1ccc(CCNC(=O)CN(c2ccc(OC)c(OC)c2)S(C)(=O)=O)cc1 ?
ALDH1A1 inh: -7%; LMNA splice mod: 1%; KinaseGlo FLuc: -6%; PNC assembly inh: -139*; HPGD block: -4%

Results for C[C@@]12CCC(=O)C=C1C=CC1C2CC[C@]2(C)C1CC[C@@]21CCC(=O)O1 (some centres undefined) ?
ALDH1A1 inh: 9%; KinaseGlo FLuc: -3%; HPGD block: 0%

How did Cc1ccc(S(=O)(=O)/N=S(\C)CC2CC2(Cl)Cl)cc1 (centres undefined) do in these assays?
ALDH1A1 inh: 10µM*; LMNA splice mod: 3%; KinaseGlo FLuc: -4%; PNC assembly inh: -18; HPGD block: -12%

What do the screens show for `COc1ccccc1N1CCN(C(=O)CCc2c(C)nn(-c3ccc(N4CCCC4)nn3)c2C)CC1`?
LMNA splice mod: 3%[46 µM]

What do the screens show for `COC(=O)C1(C)C=C2C(=C(c3ccccc3)C(=O)C2C)CN1` (centres undefined)?
ALDH1A1 inh: inconclusive; KinaseGlo FLuc: 1%; HPGD block: -3%

Results for Oc1c(N=NC(=S)Nc2ccccc2F)c2ccccc2n1Cc1ccc(Cl)cc1 ?
ALDH1A1 inh: 10µM*; LMNA splice mod: inconclusive; KinaseGlo FLuc: -2%

How did CC(C)OC(=O)c1sc2nc(-c3ccccc3)ccc2c1N do in these assays?
ALDH1A1 inh: inconclusive; LMNA splice mod: -6%; KinaseGlo FLuc: -5%; PNC assembly inh: -100*; HPGD block: inconclusive

What do the screens show for `CCn1c(-c2ccc(C(C)(C)C)cc2)n[nH]c1=S`?
ALDH1A1 inh: inconclusive; LMNA splice mod: -11%; KinaseGlo FLuc: 1%; PNC assembly inh: -89*; HPGD block: inconclusive

What do the screens show for `Cc1cccc2cc(C#N)c(SCC(=O)N3CC(=O)Nc4ccccc43)nc12`?
ALDH1A1 inh: inconclusive; LMNA splice mod: inconclusive; KinaseGlo FLuc: -1%; PNC assembly inh: -85*; HPGD block: -26%

Results for Cc1oc(-c2ccc(Cl)cc2)nc1Cn1c(=O)cc(-c2ccccc2)c2c(C)nn(C)c21 ?
LMNA splice mod: -3%[46 µM]

Results for COC(=O)c1c(NC(C)=O)sc2c1CCCCC2 ?
ALDH1A1 inh: 16µM*; LMNA splice mod: 13%; KinaseGlo FLuc: -3%; PNC assembly inh: -3; HPGD block: 28µM*

What do the screens show for `N/C(=N\OC(=O)c1ccc(Cl)cc1Cl)c1ccccn1`?
ALDH1A1 inh: -2%; LMNA splice mod: 8%[46 µM]; KinaseGlo FLuc: 11µM*

Results for Cc1ccc(C)n1-c1nc(=S)[nH][nH]1 ?
ALDH1A1 inh: 25µM*; LMNA splice mod: -1%; KinaseGlo FLuc: -2%; PNC assembly inh: -5; HPGD block: 16µM*

What do the screens show for `CC(=O)N1CCc2c(sc3c2c(=O)n(-c2ccccc2)c(=O)n3Cc2ccccc2Cl)C1`?
ALDH1A1 inh: -14%; LMNA splice mod: 6%; KinaseGlo FLuc: 2%; PNC assembly inh: -114*; HPGD block: -8%

What do the screens show for `O=C1NC2(CCCCC2)Cc2ccccc21`?
ALDH1A1 inh: inconclusive; LMNA splice mod: 5%; KinaseGlo FLuc: -2%; PNC assembly inh: inconclusive; HPGD block: -27%

What do the screens show for `Cn1c(SCC(=O)Nc2ccc3nc(SCC(=O)N4CCCC4)sc3c2)nnc1-c1ccc(N)cc1`?
ALDH1A1 inh: 13µM*; LMNA splice mod: 17%; KinaseGlo FLuc: -2%; PNC assembly inh: 17; HPGD block: 8.9µM*

Results for CCOc1ccc(S(=O)(=O)Nc2ccccc2C(=O)Nc2ccccc2N2CCOCC2)cc1 ?
ALDH1A1 inh: 28µM*; LMNA splice mod: 2%; KinaseGlo FLuc: 1%; PNC assembly inh: inconclusive; HPGD block: -14%

Screens from PubChem.
